Most compounds without a hit are left out; they make up all but 2.3% or so of the library.
Jurkat NFkB inh: lowers PMA/ionomycin-induced NF-kB signal in Jurkat cells; inhibition, % at 4 µM; PMA/ionomycin-induced NF-kB luciferase reporter, luminescence; 0.53% of 330,000 active; AID 435003; in the data active = inhibition above about 50%
Shn3 3UTR inh: inhibitors of Schnurri-3 3'UTR reporter in osteoblasts; Clone20 osteoblast Shn3 3'UTR firefly luciferase, 24 h; inhibition, % at 12.5 µM; 0.52% of 360,000 active; AID 588674;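 active = mean inhibition of at least 75% with every replicate also reaching 75%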;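 also: 0% = median of neutral control wells and 100% = pilot-screen positive control compound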
Gli-Sufu antag: blocks Gli-Sufu signaling in a luciferase reporter. AID 588413. inhibition, % at 5 µM. 0.74% of 340,000 active. Sufu-KO-LIGHT fibroblasts, Gli luciferase reporter luminescence;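 active = inhibition above about 55%, limit read from the data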;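 also: 0% = DMSO-treated cells and 100% = wells with medium but no cells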
EBV LMP1 NFkB: Epstein-Barr LMP1 NF-kappaB reporter inhibition. LMP1-induced NF-kappaB luciferase reporter cells, luminescence. inhibition, % at 12.5 µM. 0.69% of 350,000 active; in the data active = inhibition above about 41%;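 also: 0% = neutral control wells and 100% = reference inhibitor control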
TRPM1 prom inh: reduces MITF-dependent TRPM1 promoter luciferase signal; SK-MEL-5 TRPM1 promoter luciferase, 24 h; inhibition, % at 12.5 µM; 0.83% of 330,000 active;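 active = mean inhibition across replicates of 60% or more, whatever share of single replicates reaches that level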
697 NFkB inh: inhibitors of the PMA/ionomycin-induced NF-kB reporter in 697 B cells; inhibition, % at 4 µM; 0.33% of 330,000 active; 697 B-cell NF-kB luciferase reporter, 16 h; AID 435022; in the data active = inhibition above about 35%
Jurkat NFkB conf: lowers PMA/ionomycin-induced NF-kB signal in Jurkat cells. 27% of 2,700 active. AID 435020. Jurkat NF-kB luciferase, 16 h. shares compounds with Jurkat NFkB inh. inhibition, % at 4 µM;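 active = inhibition reaching about 45% at 4 µM in either replicate, limit read from the data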;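 also: plate controls were PMA/ionomycin stimulated DMSO wells for no effect and unstimulated DMSO wells for full effect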
* = called active by the depositor; . = no result shown.

SMILES	Jurkat NFkB inh	Shn3 3UTR inh	Gli-Sufu antag	EBV LMP1 NFkB	TRPM1 prom inh	697 NFkB inh	Jurkat NFkB conf
O=C(NCc1ccc2c(c1)OCO2)c1cc([N+](=O)[O-])ccc1N1CCCCC1	65.2*	-3.1	28.0	19.1	13.1	-53.8	29.7
O=C(Cc1cccs1)NCc1ccccc1F	-11.2	-14.4	-20.2	-10.5	-42.3	10.7	.
CN(C)C(CNC(=O)c1cccc(S(=O)(=O)N2CCN(c3ccccc3)CC2)c1)c1ccccc1 (stereo not drawn)	.	78.0	29.1	-8.2	1.2	.	.
COc1ccc2nc(C)cc(N/N=C/c3ccc(F)cc3)c2c1	97.9*	54.1	23.1	-6.6	85.5*	31.8	89.4*
CCN(Cc1ccccc1)C(=O)CSc1nc(C)cc(C)c1C#N	14.1	3.9	16.3	-7.2	1.7	11.2	.
CC(CC(F)(F)F)N1CCC(n2nccc2NC(=O)CCCc2ccccc2)CC1 (stereo not drawn)	7.2	-10.6	25.2	-1.9	-6.1	13.7	.
CSc1nccc(-c2nn(-c3ccc(C)cc3)ccc2=O)n1	57.6*	2.6	2.2	7.5	28.0	-3.8	48.8*
COc1ccc(NC(=O)c2cc3c(Cl)nc4ccccc4c3s2)c(OC)c1	-5.0	0.0	7.0	4.9	10.7	-4.2	.
O=C(Cn1c(=O)cnc2ccccc21)Nc1cc(Cl)ccc1N1CCOCC1	10.8	18.0	3.1	10.1	1.7	23.1	.
CC(O)c1nc(C(C)O)n(CC(=O)c2ccccc2)n1 (stereo not drawn)	26.7	-14.1	-6.1	34.4	2.5	20.3	.
CCC(C)N1C(=O)S/C(=C/c2ccc3c(c2)n(C)c(=O)n3C)C1=O (stereo not drawn)	-17.6	16.2	16.8	3.0	-26.1	1.7	.
COC(=O)c1sc(N)c(C(=O)OC)c1COC(=O)c1c(C)noc1C	67.6*	-3.3	-12.6	3.3	3.0	-11.3	21.1
CCSc1nccc(-c2nn(-c3ccc(C)cc3)ccc2=O)n1	50.8*	8.4	-2.9	10.4	1.9	-48.2	27.4
Cc1ccccc1CCNC(=O)Cn1nc(C)c2c(C)n(-c3ccccc3)nc2c1=O	5.1	11.5	3.6	5.6	4.9	-6.4	.
Cc1nnc2ccc(-c3cccc(NS(=O)(=O)c4ccccc4Cl)c3)nn12	2.2	9.7	21.0	27.4	-12.5	31.8	.
CCOC(=O)C1(CCOc2ccccc2)CCN(Cc2cccc(OCCO)c2)CC1	-12.9	35.6	24.3	-0.9	16.9	-20.6	.
COc1ccc(Nc2nc(OC)nc(OC)n2)cc1	8.6	-15.8	-12.5	-12.8	-21.2	-50.1	.
CC(C)C(=O)N1CCC1(C)C(=O)Nc1ccc2cn[nH]c2c1 (stereo not drawn)	.	-17.4	.	.	.	.	.
O=C(NNc1c2ccccc2nc2ccccc12)c1ccccc1O	3.7	18.8	9.6	-13.0	-13.6	12.8	.
CCCCOc1ccccc1N1CCN(CCCN2C(=O)C3CCCN3C2=O)CC1 (stereo not drawn)	11.2	5.3	17.1	0.1	5.5	13.7	.
CCCN(CCC)C1=CC(=[N+]2CCCC2)CC(C)(C)C1	68.9*	71.7	82.4*	26.7	73.0*	3.9	40.2
Cc1csc(SCC(=O)Nc2cc(S(=O)(=O)N3CCOCC3)ccc2N2CCOCC2)n1	3.2	.	8.3	-5.8	-3.7	12.7	.
CCN(CC)C(=O)C1CCCN(C/C=C/c2ccccc2[N+](=O)[O-])C1 (stereo not drawn)	1.1	3.4	-7.8	-12.7	3.2	-8.3	.
CCOC(=O)c1sc(NC(=O)c2ccc(Br)o2)cc1C	-176.8	-38.4	-0.9	-59.9	-98.0	-104.8	-98.5
CCc1ccccc1Nc1nc(N)nc(COC(=O)CCNS(=O)(=O)c2ccccc2)n1	-5.2	-16.8	-9.3	-3.8	6.6	-19.2	.
SMILES	Jurkat NFkB inh	Shn3 3UTR inh	Gli-Sufu antag	EBV LMP1 NFkB	TRPM1 prom inh	697 NFkB inh	Jurkat NFkB conf
COCCCNC(=O)CSc1nc2cc3c(cc2c(=O)n1CCCC(=O)NCc1ccc(OC)cc1)OCO3	-11.6	-4.3	-1.6	4.8	4.2	5.1	.
O=C(Nc1nc2ccccc2s1)c1cnccn1	-51.1	-8.7	-70.8	24.5	5.0	-212.9	.
CN1CCC2(CC1)Nc1nc(SCc3ccc(Cl)cc3)nn1C1=C2CN(C)CC1	-1.3	-3.1	5.6	-27.3	54.9	24.1	.
CCS(=O)(=O)c1ccc2oc(SCC(=O)c3ccco3)nc2c1	17.6	-6.1	7.1	4.4	-5.8	1.3	.
COc1cc(/C=C2\SC(=Nc3ccc(O)cc3)NC2=O)cc(OC)c1OC	58.7*	.	-2.1	.	.	2.2	0.7
CCOc1ccc2[nH]c3c(N4CCc5ccccc5C4)ncnc3c2c1	51.6*	4.0	22.9	.	.	-24.2	21.4
CCCn1c(O)c(N=NC(=O)c2ccco2)c2ccccc21	-0.4	-9.2	6.8	-5.3	-0.8	-3.9	.
Cn1c(=O)c2cc(S(=O)(=O)NC(Cc3ccccc3)C(=O)NCC3CCCO3)ccc2n(C)c1=O (stereo not drawn)	1.1	-24.8	3.3	-23.2	2.1	-5.0	.
CC(=O)Nc1ccccc1NC(=O)CN(C)S(=O)(=O)c1ccc(C)cc1	0.2	-26.4	-4.2	-28.6	-4.9	2.3	.
CCOc1ccc(NC(=O)CCc2nnc3ccc(N4CCN(C)CC4)nn23)cc1	-2.7	-5.2	35.0	.	6.1	6.0	.
Cc1ccnc(NC(=O)Nc2ccc(Br)cc2Cl)c1	-156.8	-44.8	-48.0	48.3*	-14.2	-225.4	-101.4
CCOC(=O)c1sc(NC(=O)c2cccs2)cc1C	-152.4	-70.2	-34.2	-36.3	-48.0	-200.8	-104.4
CCN(CC)c1ccc(/C=N/NC(=O)c2cccc(S(=O)(=O)Nc3ccccc3OC)c2)c(O)c1	59.5*	82.8	83.6*	57.9*	71.8*	-34.4	55.2*
Cc1csc(NC(=O)c2ccc(OCC3CCCO3)cc2)n1 (stereo not drawn)	-80.0	-11.0	-67.9	34.9	-14.3	29.3	.
CCOC(=O)c1sc2nc(-c3cccnc3)ccc2c1N	-182.4	0.1	-120.6	-15.6	-74.4	-147.4	-69.1
Cc1ccc(N2C(=O)N(CC(=O)Nc3c(C)cc(C)cc3Cl)C(=O)C2C)cc1 (stereo not drawn)	-0.4	18.3	-1.9	4.8	4.7	15.1	.
COc1ccc(OC)c(Nc2c3ccccc3nc3ccccc23)c1	31.2	77.3	29.6	-3.1	15.4	-67.2	.
O=C(N/N=C/c1ccc(F)cc1)c1cc(-c2ccc3c(c2)OCO3)n[nH]1	-10.1	-1.7	-11.1	7.0	-8.2	-11.1	.
CCOC(=O)N1CCC(NC(=O)CSc2cc(=O)n(CC)c3ccccc23)CC1	4.5	-27.1	10.9	5.1	-0.9	31.5	.
O=C(CCc1ccccc1)N1CCN(C(=O)CCc2ccccc2)CC1	.	-0.3	4.3	8.5	3.7	.	.
COc1ccc(Br)cc1/C=C/C(=O)Nc1ccc2ccccc2c1	-22.7	-39.8	1.1	-10.7	-10.3	-4.9	.
CCCCN1C(C(=O)Nc2cc(C)on2)=C(O)c2ccccc2S1(=O)=O	23.2	-0.2	-4.7	4.7	6.4	5.2	.
COc1ccccc1NC(=O)Nc1ccncc1	-6.1	14.4	-11.1	-6.6	2.4	1.6	.
